Compound activity from PubChem BioAssay.
TDP1 cell noCPT – qHTS for Inhibitors of human tyrosyl-DNA phosphodiesterase 1 (TDP1): qHTS in cells in absence of CPT | DT40 Tdp1-/- hTDP1 cells, no CPT, ATP luminescence, 48 h | Potency, µM (doses to about 46.2 µM), for the others: at the highest dose activity change, negative = growth inhibition, most hits filed as inhibitors | hit rate 15% among 420,000 | AID 686978, 2013; also: potency is read from the fitted curve at half-maximal effect; nearly all actives have a fitted effect of over 55% in size
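Seeded 400 DT40-hTDP1 cells/well (vehicle DMSO, no 20 nM CPT); pinned compounds; ≥48 hr at 37 °C; CellTiter-Glo luminescence as viability measure.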
HT1080-NT tox – qHTS for induction of synthetic lethality in tumor cells producing 2HG: qHTS for the HT-1080-NT fibrosarcoma cell line; hit rate 1.6% among 360,000; HT-1080-NT fibrosarcoma viability, CellTiter-Glo ATP luminescence, 48 h; Potency, µM (doses to about 46.1 µM), inactives show top-dose activity, negative = less viability, most hits filed as cytotoxic; AID 686970, 2013;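 also: NT is the 2HG producing partner of a matched IDH1 knockdown line; potency is read from the fitted curve at half-maximal effect; 0% = DMSO-treated cells and -100% = media-only wells without cells; nearly all actives have a fitted effect of over 55% in size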
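750 cells/well, RPMI + 5% FBS; 2 h settle, compound pin-transfer, 48 h at 37 degrees C. CellTiter-Glo 10 min RT, luminescence. Normalized to DMSO and media-only wells.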
HT1080 IDH1KD tx – qHTS for induction of synthetic lethality in tumor cells producing 2HG: qHTS for the HT-1080-IDH1KD cell line. HT-1080 IDH1 knockdown viability, ATP luminescence, 48 h. Potency, µM (series often up to 46.1 µM), for the others: at the highest dose activity, negative = toxicity, most hits filed as cytotoxic. hit rate 2% among 360,000. AID 686971, 2013;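 also: potency is read from the fitted curve at half-maximal effect; 0% = DMSO wells and -100% = cell-free medium wells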
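CellTiter-Glo luminescence after 48 h compound exposure at 37 degrees C of IDH1-knockdown HT-1080 cells in 5% FBS RPMI. %Activity scaled between DMSO wells and cell-free media wells, with curves fitted and assigned curve classes.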
IL1B secr inh – qHTS for Inhibitors of Inflammasome Signaling: IL-1-beta AlphaLISA Primary Screen; THP-1 LPS/ATP IL-1B secretion, AlphaLISA, 16 h; hits give low values; hit rate 4.7% among 360,000; activity change, % at 57.5 µM; AID 743279, 2014; in the data active = activity change below about -50%; inconclusive = mostly about -30% to -49%
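Secreted IL-1B measured by AlphaLISA bead assay after 16 h compound exposure of THP-1 cells; compounds (final up to 57.5 uM) added 1 h before LPS (250 ng/mL) and ATP (1.25 mM) stimulation; lower signal means less secretion.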
DT40 TDP1 CPT – qHTS for Inhibitors of human tyrosyl-DNA phosphodiesterase 1 (TDP1): qHTS in cells in presence of CPT. chicken DT40 Tdp1-/-;hTDP1 cells + 20 nM CPT, ATP luminescence, 48 h. Potency, µM (series often up to 46.2 µM), for the others: at the top dose activity change, negative = growth inhibition, usual class: inhibitors. hit rate 12% among 420,000. AID 686979, 2013; also: potency is read from the fitted curve at half-maximal effect; nearly all actives have a fitted effect of over 55% in size
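Cell growth measured by CellTiter-Glo luminescence after a minimum 48 h, 37 C compound exposure with 20 nM CPT in Tdp1-knockout DT40 cells stably expressing hTDP1, seeded 400/well; qHTS titration format.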
12-LOX inh – Primary qHTS assay for inhibitors of human arachidonate 12S-lipoxygenase (ALOX12): Round 2. hit rate 1.1% among 580,000. Potency, µM (top dose mostly 108 µM), inactives show at the top dose activity change, negative = inhibition, actives largely listed as inhibitors. Polyunsaturated fatty acid lipoxygenase ALOX12 (Homo sapiens), P18054. purified 12hLO, xylenol orange hydroperoxide absorbance; also: potency is read from the fitted curve at half-maximal effect
Target sequence (P18054 whole entry, looked up): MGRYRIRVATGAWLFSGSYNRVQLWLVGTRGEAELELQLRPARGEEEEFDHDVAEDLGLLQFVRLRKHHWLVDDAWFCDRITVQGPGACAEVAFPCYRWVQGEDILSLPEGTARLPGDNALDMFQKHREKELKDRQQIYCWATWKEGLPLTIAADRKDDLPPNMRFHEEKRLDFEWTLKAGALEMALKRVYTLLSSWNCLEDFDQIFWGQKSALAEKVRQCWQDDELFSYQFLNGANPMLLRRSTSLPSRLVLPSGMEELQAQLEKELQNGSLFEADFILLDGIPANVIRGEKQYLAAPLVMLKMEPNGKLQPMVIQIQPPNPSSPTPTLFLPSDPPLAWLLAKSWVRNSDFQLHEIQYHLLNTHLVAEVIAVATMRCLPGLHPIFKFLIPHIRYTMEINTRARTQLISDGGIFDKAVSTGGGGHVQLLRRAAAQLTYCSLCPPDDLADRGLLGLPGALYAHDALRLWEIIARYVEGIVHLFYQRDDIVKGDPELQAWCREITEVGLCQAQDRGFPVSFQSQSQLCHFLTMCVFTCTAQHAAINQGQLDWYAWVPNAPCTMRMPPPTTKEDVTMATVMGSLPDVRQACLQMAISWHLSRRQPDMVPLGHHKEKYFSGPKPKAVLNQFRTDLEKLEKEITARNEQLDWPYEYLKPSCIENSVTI
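Hydroperoxide product was detected by ferrous iron/xylenol orange as the 573 to 405 nm absorbance ratio. Arachidonic acid at 40 uM (final) was turned over for 30 min at room temperature by 150 nM human 12hLO, pH 7.0 Hepes buffer, after 15 min compound preincubation.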
The depositor's hits bear a star; ? = inconclusive; . = no result shown; [ ] = another dose, or the depositor's remark. This excerpt belongs to a sample that is enriched for hits. Unless noted, calls follow the shape of the dose curve; as a rule, active = well fitted curve in the direction sought with a large enough effect; inconclusive = small, poorly fitted or top-dose-only effect, or another doubt; inactive = no such curve, though single readings can be large; an effect the other way counts as inactive or inconclusive. Unless noted, % is scaled to controls: 0 for no effect and ±100 for the full control effect.

SMILES	TDP1 cell noCPT	HT1080-NT tox	HT1080 IDH1KD tx	IL1B secr inh	DT40 TDP1 CPT	12-LOX inh
O=C(NCCSCc1cccs1)C1CC1	.	.	.	.	.	-24.1%
O=[N+]([O-])c1ccc(CSc2ccccn2)cc1	-6.2%	-1.2%	1.9%	-14.4	0.4%	0.0%
COC(=O)Nc1ccc(CNCc2ccccn2)cc1	.	.	.	.	.	7.4%
COc1c(C)cccc1C(=O)Nc1ccc2oc(=O)ccc2c1	.	.	.	.	.	-25.0%
CCNc1nc(NC(C)CC)nc(Oc2ccc(OCC)nn2)n1 (stereo not drawn)	9.2µM*	-16.7%	-1.9%	68.0	10.3µM*	-2.8%
CCN(c1ccccc1)S(=O)(=O)c1ccc2c(c1)OCCO2	?	5.1%	-1.4%	54.7	16.4µM*	68.4%
CN(C)C(=O)/C(C#N)=C\c1cc(Br)c(Sc2ccc(Cl)cc2)o1	14.6µM*	-17.6%	5.4%	-94.4*	?	.
Cc1cccc(CS(=O)(=O)c2ncc(Cl)c(C(=O)Nc3nnc(C(C)C)s3)n2)c1	13µM*	10.3µM*	7.31µM*	-102.2*	4.61µM*	?
O=C(CCC(=O)N1CC2CCCN2c2ccccc21)NCc1cccc(Cl)c1 (stereo not drawn)	7.31µM*	.	.	.	14.6µM*	?
Cc1ccc(C(OCC(O)CNC(CO)C(O)c2ccc([N+](=O)[O-])cc2)c2ccccc2)cc1 (stereo not drawn)	14.6µM*	20.6µM*	?	-84.3*	?	?
O=C(COc1ccccc1)NCCC1CCN(C(=O)Nc2cc(F)cc(F)c2)CC1	.	.	.	.	.	27.3%
COc1ccc(-c2nc3cc(C)ccc3cc2CN2CCCC(C#N)C2)cc1OC (stereo not drawn)	.	.	.	.	.	32.6%
COCCn1c(SCc2cccc([N+](=O)[O-])c2)nc2ccccc2c1=O	?	-27.0%	?	?	?	0.0%
COc1cccc(C(C)(O)c2nc(-c3cncnc3)cs2)c1 (stereo not drawn)	?	11.7%	15.8%	42.5	?	?
O=C(c1cccc(C(F)(F)F)c1)N1CCC(Oc2ncccc2C(=O)N2CCCCC2)C1 (stereo not drawn)	.	.	.	.	.	22.3%
COc1ccc(OC)c(NC(=O)N2CC3CCCN3c3ccccc32)c1 (stereo not drawn)	23.1µM*	.	.	.	?	?
CC(O)CN1C(=O)C(CC(=O)Nc2ccc(Cl)cc2)SC1=Nc1ccccc1 (stereo not drawn)	25.9µM*	?	?	-56.1*	?	.
CCN1CCN(CCNC(=O)CS(=O)Cc2nc(-c3ccc(Cl)cc3)oc2C)CC1 (stereo not drawn)	.	.	.	.	.	-23.8%
O=C(NC1CCCCC1)C(c1ccc(F)cc1)N(Cc1ccco1)C(=O)CN1C(=O)c2ccccc2S1(=O)=O (stereo not drawn)	18.4µM*	-1.8%	-1.2%	-2.9	?	1.5%
COc1cc(/C=N/NC(N)=S)ccc1OCc1ccc(C)cc1	10.3µM*	?	?	-18.9	5.17µM*	44.7µM*
CCOc1ccccc1NC(=O)CN1c2ccccc2S(=O)(=O)c2ccccc21	?	.	.	.	25.9µM*	-8.4%
Cc1cc(N2CCN(C(=O)c3ccco3)CC2)n2ncnc2n1	-7.3%	22.4%	20.1%	-12.0	-3.8%	0.0%
O=C(c1ccc([N+](=O)[O-])cc1)N1CCSC1c1ccc(Br)cc1 (stereo not drawn)	18.4µM*	-14.6%	0.9%	-6.3	?	?
CCc1ccccc1-n1cnc2cc(C(=O)NC3CCCCCC3)ccc21	23.1µM*	.	.	.	?	-18.6%
O=C(CSc1nnc(NC(=O)c2ccco2)s1)NCc1ccc2c(c1)OCO2	18.4µM*	-6.7%	-2.6%	-5.3	-25.2%	22.6%
SMILES	TDP1 cell noCPT	HT1080-NT tox	HT1080 IDH1KD tx	IL1B secr inh	DT40 TDP1 CPT	12-LOX inh
CCCc1nc2ccc(C(=O)OC)cn2c1Cc1cccc(F)c1	?	-14.3%	?	16.7	?	-28.5%
Cc1ccc(S(=O)(=O)N2C[C@@H]3CCCC[C@@H]3[C@@H](C)[C@H]2c2cn(Cc3ccccc3)c3ncccc23)cc1	?	-1.9%	-1.4%	-0.7	11.6µM*	1.9%
COC(=O)c1cccc(NC(=O)c2ccc3c(c2)CCC3)c1	.	.	.	.	.	26.9%
COc1cc2nc(Nc3ccc(F)cc3)nc(N)c2cc1OC	4.61µM*	0.6%	6.7%	.	6.51µM*	?
O=c1n(-c2ccc(Cl)cc2)nc2n1CCN(Cc1cccc3ccccc13)C2	.	.	.	.	.	11.3%[6.33 µM]
FC(F)(F)c1cc(Cl)c2nc(-c3ccco3)c(Cc3ccccc3C(F)(F)F)n2c1	14.6µM*	-8.5%	?	0.0	?	10µM*
COc1cccc(C2SCC(=O)N2c2ccc(Br)cc2)c1OC (stereo not drawn)	?	-2.3%	-2.2%	-18.2	23.1µM*	10.5%
COc1cc2ccnc(C=O)c2cc1OC	2.59µM*	-19.1%	?	-5.8	4.61µM*	.
Cc1ccc(OCC(=O)Nc2ccc(S(=O)(=O)Nc3nccs3)cc2)cc1	.	.	.	.	.	-3.5%
Cc1[nH][nH]c(=O)c1C(c1c(C)[nH][nH]c1=O)c1cn(Cc2cccc3ccccc23)c2ccccc12	7.31µM*	?	?	-4.2	8.2µM*	0.0%
O=C(NC(Nc1ccc(Cl)cc1)C(=O)c1ccccc1)c1ccccc1 (stereo not drawn)	.	.	.	.	.	4.1%
COc1ccc(OC)c(Nc2nc(NCCO)c3ccccc3n2)c1	16.4µM*	-26.7%	?	-89.4*	?	?
O=C(NCc1cccnc1)[C@@H]1C[C@@H](O)CN1C1CCN(C(=O)Cc2ccccc2)CC1	.	.	.	.	.	49.0%
